Experimental data as given in PubChem BioAssay (EPA / NIEHS).
More than one record can exist for a structure, and the calls need not agree. Active and inactive are the calls of the source. The calls were made as follows: active = hit-call score of the fitted dose curve at least 0.9, where 1 is the maximum; inactive = score below 0.9.

Test: ATG_Sox_CIS: Attagene CIS-FACTORIAL HepG2 Assay for human SRY-box transcription factor (SOX) (AID 2282960)
Details: HepG2 Attagene cis-factorial SOX reporter, mRNA; actives raise or lower the signal
Experimental: ATG_CIS is a cell-based, multiplexed-readout assay that uses HepG2, a human liver cell line, with measurements taken at 24 hours after chemical dosing in a 24-well plate.ATG_Sox_CIS is one of 52 assay component(s) measured or calculated from the ATG_CIS assay. It is designed to make measurements of mRNA induction, a form of inducible reporter, as detected with fluorescence intensity signals by Reverse transcription polymerase chain reaction (RT-PCR) and Capillary electrophoresis technology.Data from the assay component ATG_Sox_CIS was analyzed into 1 assay endpoint. This assay endpoint, ATG_Sox_CIS, was analyzed with bidirectional fitting relative to DMSO as the negative control and baseline of activity. Using a type of inducible reporter, measures of mRNA for gain or loss-of-signal activity can be used to understand the reporter gene at the transcription factor-level as they relate to the gene SOX1. Furthermore, this assay endpoint can be referred to as a primary readout, because this assay has produced multiple assay endpoints where this one serves a reporter gene function. To generalize the intended target to other relatable targets, this assay endpoint is annotated to the dna binding intended target family, where the subfamily is HMG box protein.
Human liver HepG2 cells are transiently transfected with multiple reporter transcription units (MRTUs) in 6-well plates using FuGene 6 reagent (Roche; 3 ml FuGene/1 mg DNA). The MRTU constructs are regulated by a cis-regulating element (promoter). […] A major difference between the CIS and TRANS system is that in CIS activities of endogenous TFs are measured, whereas the TRANS assay evaluates changes in activities of exogenous, chimeric NR-Gal4 proteins. […] At the end of 24 hour incubation, total RNA was isolated using TriZol reagent (Invitrogen). The isolated RNA is then reverse-transcribed using oligo(dT) primer and Mo-MLV reverse transcriptase (Invitrogen) with DNAse I (Ambion) treatment for 30 min. The one-tenth of the produced cDNA was amplified by PCR using Taq DNA polymerase (Invitrogen) and two reporter sequence-specific primers. The PCR products were fluorescently labeled by primer extension with 6-arboxyfluorescein (6-FAM) 5'-labeled reporter sequence-specific primer (2 min at 95 C, 20 s at 68 C and 10 min at 72 C) and these products were digested with 5U of HpaI (New England Biolabs) for 2h at 37 C. The fragments were purified using Qiaquick PCR columns (Qiagen), analyzed on an ABI 3130xL genetic analyzer (Applied Biosystems) with peak positions identified by using a set of X-rhodamine (ROX)-labeled MapMarker1000 molecular weight standards (BioVentures). The raw capillary electrophoresis data was processed using Attagraph software (Attagene).

outcome, inactive:
CCO[Si](CCC1CCC2OC2C1)(OCC)OCC (stereo not given)
CCO[Si](C)(C)OCC
C=CC(=O)OCCC(F)(F)C(F)(F)C(F)(F)C(F)(F)C(F)(F)C(F)(F)F
Oc1c(Cl)ccc(Cl)c1Cl
O=C(O)CCC(F)(F)C(F)(F)C(F)(F)C(F)(F)C(F)(F)F
CCOC(=O)CN[C@@H](C(=O)N1CC[C@H]1C(=O)NCc1ccc(/C(N)=N/O)cc1)C1CCCCC1
CCCCCCCCCCCCOC(=O)c1cc(O)c(O)c(O)c1
COc1cc([N+](=O)[O-])ccc1N
Brc1ccc(Oc2ccc(Br)cc2Br)cc1
CCC1CO1 (stereo not given)
CCCCCCCCCCCC[N+](C)(C)Cc1ccccc1
FC(F)(F)C1(F)C(F)(F)C(F)(F)C(F)(F)C(F)(C(F)(F)F)C1(F)F (stereo not given)
CCc1cccc(CC)c1N(COC)C(=O)CS(=O)(=O)O
CC(C)(C)c1ccc(O)c(O)c1
CCCCCc1ccc(O)cc1
CC(C)c1c(C(=O)Nc2ccccc2)c(-c2ccccc2)c(-c2ccc(F)cc2)n1CC[C@@H](O)C[C@@H](O)CC(=O)O
O=S(=O)(O)c1ccccc1
O=c1cc(-c2ccccc2)oc2ccc3ccccc3c12
CC(C)(C)c1ccc(CCC=O)cc1
CCC(=O)O
O=P(O)(O)CCC(F)(F)C(F)(F)C(F)(F)C(F)(F)C(F)(F)C(F)(F)F
CCCCCC(C)OC(=O)COc1ccc(Cl)c2cccnc12 (stereo not given)
CCN(CC)CC
O=C(CCCN1CCC(O)(c2ccc(Cl)cc2)CC1)c1ccc(F)cc1
CCCCCCCCCCCC(=O)O
Cc1[nH]nc2c1N=C(c1ccccc1Cl)c1cc([N+](=O)[O-])ccc1N2
O=C(O)C(F)(F)OC(F)(F)C(F)(F)OC(F)(F)C(F)(F)OC(F)(F)C(F)(F)C(F)(F)C(F)(F)F
O=CC(F)(F)C(F)(F)C(F)(F)F
OCC(F)(F)C(F)(F)C(F)(F)C(F)(F)C(F)(F)C(F)(F)C(F)(F)C(F)(F)C(F)(F)C(F)(F)C(F)(F)F
O=C1OC(=O)C(F)(F)C1(F)F
c1ccc2c(c1)CCC2
CCc1cccc(CC)c1NC(=O)C(=O)O
COC(O)c1ccccc1 (stereo not given)
CCOC=C(C(=O)OCC)C(=O)OCC
N=C(N)c1ccc(OCCCCCOc2ccc(C(=N)N)cc2)cc1
CC(C)(O)C(=O)c1ccccc1
O=C1c2ccccc2C(=O)c2c(O)c(O)cc(O)c21

AC50, active:
CS(=O)(=O)c1ccc([C@@H](CC2CCCC2)C(=O)Nc2cnccn2)cc1Cl 170 µM
CCN(CC)CC 18.3 µM
O=C(O)C(F)(F)OC(F)(F)C(F)(F)OC(F)(F)C(F)(F)OC(F)(F)C(F)(F)C(F)(F)C(F)(F)F 37.3 µM
